Inconclusive results are not listed. A number with no mark means an inactive call. Activity calls are given as the source filed them. The call rests on the fitted dose curve; in most records, active means well fitted inhibition curve with a large enough effect; inconclusive means small, poorly fitted or top-dose-only effect, or effect the other way; inactive means flat fitted curve, though single readings scatter.
Biological target: Ubiquitin carboxyl-terminal hydrolase 2 (Homo sapiens) (UniProt O75604)
Sequence (O75604 whole entry, looked up): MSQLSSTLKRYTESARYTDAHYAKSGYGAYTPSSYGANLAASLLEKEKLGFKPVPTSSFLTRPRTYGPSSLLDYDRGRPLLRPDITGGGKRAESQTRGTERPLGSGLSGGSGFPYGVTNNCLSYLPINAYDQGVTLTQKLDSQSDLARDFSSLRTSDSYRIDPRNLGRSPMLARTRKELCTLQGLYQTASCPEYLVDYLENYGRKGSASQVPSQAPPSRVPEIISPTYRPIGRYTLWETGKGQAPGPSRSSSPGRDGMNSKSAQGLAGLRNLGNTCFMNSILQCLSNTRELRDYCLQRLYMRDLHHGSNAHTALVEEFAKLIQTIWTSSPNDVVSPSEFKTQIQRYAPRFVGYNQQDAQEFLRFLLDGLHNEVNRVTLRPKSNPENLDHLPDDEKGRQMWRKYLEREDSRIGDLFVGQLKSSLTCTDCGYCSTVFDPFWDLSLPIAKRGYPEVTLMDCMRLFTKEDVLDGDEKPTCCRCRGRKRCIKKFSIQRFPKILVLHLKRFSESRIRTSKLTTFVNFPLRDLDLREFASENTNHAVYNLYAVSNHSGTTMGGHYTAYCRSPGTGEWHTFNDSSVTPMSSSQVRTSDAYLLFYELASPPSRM
Assay: Confirmation Assay for Inhibitors of Ubiquitin-specific Protease USP2a Using CHOP2 as the Reporter; further: nearly all actives have a fitted effect of over 55% in size;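 on activity change, negative = inhibition: plate controls were DMSO wells for no effect and full inhibition by NEM control for full effect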
Conditions: USP2 core, Ub-CHOP2 coupled reporter fluorescence; series mostly up to 38.3 µM; activity change, negative = inhibition: at the top concentration
Procedure, shortened: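 USP2 core (10 nM final) was preincubated with compound for 30 min at RT in Tris-HCl pH 8.0, CaCl2, beta-mercaptoethanol, CHAPS. Ub-CHOP2 and reporter substrate (25 nM final each) were added, and fluorescence (Ex 485/Em 531 nm) was read after 60 min.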
Potency means the concentration at half of the fitted maximal effect.

Row | SMILES | activity change, negative = inhibition [%] | Potency
1 | COc1ccc(NC(=O)CSc2nc(O)cc(=O)n2-c2ccc(OC)cc2)cc1 | -2.82 | 
2 | O=C(COC(=O)c1cc(-c2ccc(Cl)s2)nc2ccccc12)NCc1ccco1 |  | 18.5 µM (active)
3 | O=C1c2ccccc2C(=O)N1CCC1=CCCCC1 | -1.52 | 
4 | CC(NC(=O)COc1ccccc1-c1ccccc1)c1ccccc1 (centres undefined) | 2.1 | 
5 | CCCCn1c(SCC(=O)N2CCC(C)CC2)nc2cc(S(N)(=O)=O)ccc21 | -1.05 | 
6 | Cc1ccc(S(=O)(=O)Nc2ccccc2C(=O)Nc2nc(-c3ccc(F)cc3)cs2)cc1 |  | 14.7 µM (active)
7 | CC(C)(C)OC(=O)C[C@H]1C/C=C\C[C@H](CC(=O)N(CCO)Cc2ccccc2)C(=O)NC[C@H](c2ccccc2)OC1=O | 3.72 | 
8 | CCOC(=O)c1c(NC(C)=O)sc2c1CCCNC2=O | -2.31 | 
9 | c1ccc(-c2nc3nc4ccccc4nc3n2Cc2ccco2)cc1 | 5.83 | 
10 | COc1ccc(C(=O)COC(=O)c2ccccc2O)c(OC)c1 | -16.9 | 
11 | O=C1/C(=C/C=C/c2ccco2)SC(=S)N1c1ccc(O)cc1 |  | 5.21 µM (active)
12 | COCCn1c(CN(Cc2ccccc2)Cc2ccccc2)nc2c1c(=O)n(C)c(=O)n2C | 3.16 | 
13 | CCOc1ccc(C=NNc2ccc(S(=O)(=O)Nc3ccccc3C(=O)O)cc2[N+](=O)[O-])cc1 |  | 7.36 µM (active)
14 | Cc1cc(=O)oc(C)c1C(=O)NCCc1ccccc1 | 3.7 | 
15 | CCOc1ccc(NC(=O)c2cccc(-n3cnnn3)c2)cc1 | 1.67 | 
16 | CNC(=O)NC(=O)CSc1ccc(NC(C)=O)cc1 | -4.02 | 
17 | Cc1cc(C)cc(NC(=O)CSc2nc3c(c(=O)[nH]2)CN(Cc2ccc(F)cc2)CC3)c1 | -4.37 | 
18 | O=[N+]([O-])c1ccc(Sc2nnnn2-c2ccccc2)c(Cl)c1 | 0.576 | 
19 | Cc1ccc(C2=N/C(=C\c3c(C)nn(-c4ccccc4)c3N3CCCC3)C(=O)O2)cc1 | 5.3 | 
20 | O=C(CN1C(=O)/C(=C2\SC(=S)N(CCS(=O)(=O)O)C2=O)c2ccccc21)Nc1cccc(Br)c1 |  | 5.21 µM (active)

Row | SMILES | activity change, negative = inhibition [%] | Potency
21 | C[C@@H]1CN([C@H](C)CO)C(=O)c2cc(NS(=O)(=O)c3ccc(F)cc3)ccc2O[C@@H]1CN(C)Cc1ccc(Cl)c(Cl)c1 | -2.62 | 
22 | CCCCCc1ccc(OCCOCCn2c[n+](C)c3ccccc32)c(CCCCC)c1 | -16.2 | 
23 | O=C(Nc1ccccc1)c1cc(Cl)nc2ccccc12 | -1.69 | 
24 | CC(C)c1ccc(Nc2nnc(SCC(=O)c3nnc(-c4ccccc4)o3)s2)cc1 |  | 6.56 µM (active)
25 | Cc1ccc(NC(=O)CCC(=O)OC(C)C(=O)c2ccccc2)cc1 (centres undefined) | 1.96 | 
26 | COC(=O)C1CCN(C(=O)COC(=O)CC(NC(N)=O)c2ccc(Cl)cc2)CC1 (centres undefined) | 1.45 | 
27 | CCOC(=O)c1ccc(NC(=O)C2=C(C)Nc3nc(CCCO)nn3C2c2cccc(C)c2)cc1 (centres undefined) | -2.56 | 
28 | O=C(CCn1c(=O)c2ccccc2n(Cc2ccccc2)c1=O)NCc1ccc2c(c1)OCO2 | -12.1 | 
29 | C=CCOc1cccc(C2C(C(=O)c3ccco3)=C(O)C(=O)N2CCN(CC)CC)c1 (centres undefined) | 3.3 | 
30 | CC(C)(C)C1CCc2nc(NC(=O)Cc3cn4ccsc4n3)sc2C1 (centres undefined) | -5.16 | 
31 | O=C(C1CCCN(S(=O)(=O)c2cccc3cccnc23)C1)N1CCN(c2ccccc2F)CC1 (centres undefined) | -4.76 | 
32 | CC1=NC(C(F)(F)F)(C(F)(F)F)C2=C(CC(C)(C)CC2=O)N1Cc1ccco1 | -1.12 | 
33 | O=C1OC[C@@H]2CCCN2C(=O)[C@@H](CC(=O)N(CCO)Cc2ccccc2)C/C=C\C[C@@H]1Cc1ccc(F)cc1 | 2.66 | 
34 | CC(/C=N/NC(=O)c1cc(-c2cccs2)[nH]n1)=C\c1ccccc1 | -8.93 | 
35 | Cn1cccc1CC(=O)N/N=C/C=C/c1ccco1 | -10.7 | 
36 | Cc1ccc(C(=O)NCCNS(=O)(=O)c2ccccc2)cc1 | 3.38 | 
37 | CC(=O)O[C@H]1[C@H](O)[C@H](Oc2c(O)c(C)c3c4c2[C@@H](C)CC[C@@H]4[C@@H](C)C[C@H]3C=C(C)C)O[C@@H](C)[C@H]1O | -3.83 | 
38 | COC(=O)c1c(N2C(=O)CCC2=O)sc2c1CCCC2 | -2.43 | 
39 | CN(C)C=Nc1ncc2c3ccccc3n(CCN(C)C)c2c1C#N | -4.97 | 
